According to ChEMBL document CHEMBL1961873, “Compounds: GSK PKIS; Assays: Nanosyn kinase panel” (2012):

What was measured:
[1] = biological target: Tyrosine-protein kinase CSK (Homo sapiens) (UniProt P41240); conditions: at 1 µM;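 note: each value is an averaged inhibition reading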
[2] = biological target: T1, Discoidin domain-containing receptor 2 (Homo sapiens) (UniProt Q16832); conditions: at 0.1 µM
T1 sequence (whole entry): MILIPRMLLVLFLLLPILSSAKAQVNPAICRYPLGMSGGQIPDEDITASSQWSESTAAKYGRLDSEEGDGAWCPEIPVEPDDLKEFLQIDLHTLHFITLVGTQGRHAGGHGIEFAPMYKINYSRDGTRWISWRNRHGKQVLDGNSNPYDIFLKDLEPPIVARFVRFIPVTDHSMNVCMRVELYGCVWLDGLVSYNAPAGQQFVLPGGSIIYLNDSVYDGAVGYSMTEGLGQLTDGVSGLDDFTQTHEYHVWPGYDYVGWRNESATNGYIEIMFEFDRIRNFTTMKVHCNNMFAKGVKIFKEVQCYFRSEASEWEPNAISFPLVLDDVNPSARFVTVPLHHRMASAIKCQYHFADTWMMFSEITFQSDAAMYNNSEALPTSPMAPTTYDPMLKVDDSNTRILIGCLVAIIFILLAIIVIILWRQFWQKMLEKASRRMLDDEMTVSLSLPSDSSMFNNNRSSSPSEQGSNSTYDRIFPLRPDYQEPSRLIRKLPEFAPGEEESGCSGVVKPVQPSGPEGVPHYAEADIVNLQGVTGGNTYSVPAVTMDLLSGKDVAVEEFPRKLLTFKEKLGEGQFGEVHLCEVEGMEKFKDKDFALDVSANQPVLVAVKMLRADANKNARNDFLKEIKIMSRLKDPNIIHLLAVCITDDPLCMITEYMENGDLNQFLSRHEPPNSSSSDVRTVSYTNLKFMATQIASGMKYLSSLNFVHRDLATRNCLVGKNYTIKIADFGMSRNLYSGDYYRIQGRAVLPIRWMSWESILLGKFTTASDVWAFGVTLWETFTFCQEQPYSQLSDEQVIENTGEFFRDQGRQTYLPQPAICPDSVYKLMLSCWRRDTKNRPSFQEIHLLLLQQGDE

[3] = biological target: T1, Discoidin domain-containing receptor 2 (Homo sapiens); conditions: at 1 µM
[4] = biological target: Epidermal growth factor receptor (Homo sapiens) (UniProt P00533); conditions: at 0.1 µM
Epidermal growth factor receptor (Homo sapiens), sequence (P00533 whole entry): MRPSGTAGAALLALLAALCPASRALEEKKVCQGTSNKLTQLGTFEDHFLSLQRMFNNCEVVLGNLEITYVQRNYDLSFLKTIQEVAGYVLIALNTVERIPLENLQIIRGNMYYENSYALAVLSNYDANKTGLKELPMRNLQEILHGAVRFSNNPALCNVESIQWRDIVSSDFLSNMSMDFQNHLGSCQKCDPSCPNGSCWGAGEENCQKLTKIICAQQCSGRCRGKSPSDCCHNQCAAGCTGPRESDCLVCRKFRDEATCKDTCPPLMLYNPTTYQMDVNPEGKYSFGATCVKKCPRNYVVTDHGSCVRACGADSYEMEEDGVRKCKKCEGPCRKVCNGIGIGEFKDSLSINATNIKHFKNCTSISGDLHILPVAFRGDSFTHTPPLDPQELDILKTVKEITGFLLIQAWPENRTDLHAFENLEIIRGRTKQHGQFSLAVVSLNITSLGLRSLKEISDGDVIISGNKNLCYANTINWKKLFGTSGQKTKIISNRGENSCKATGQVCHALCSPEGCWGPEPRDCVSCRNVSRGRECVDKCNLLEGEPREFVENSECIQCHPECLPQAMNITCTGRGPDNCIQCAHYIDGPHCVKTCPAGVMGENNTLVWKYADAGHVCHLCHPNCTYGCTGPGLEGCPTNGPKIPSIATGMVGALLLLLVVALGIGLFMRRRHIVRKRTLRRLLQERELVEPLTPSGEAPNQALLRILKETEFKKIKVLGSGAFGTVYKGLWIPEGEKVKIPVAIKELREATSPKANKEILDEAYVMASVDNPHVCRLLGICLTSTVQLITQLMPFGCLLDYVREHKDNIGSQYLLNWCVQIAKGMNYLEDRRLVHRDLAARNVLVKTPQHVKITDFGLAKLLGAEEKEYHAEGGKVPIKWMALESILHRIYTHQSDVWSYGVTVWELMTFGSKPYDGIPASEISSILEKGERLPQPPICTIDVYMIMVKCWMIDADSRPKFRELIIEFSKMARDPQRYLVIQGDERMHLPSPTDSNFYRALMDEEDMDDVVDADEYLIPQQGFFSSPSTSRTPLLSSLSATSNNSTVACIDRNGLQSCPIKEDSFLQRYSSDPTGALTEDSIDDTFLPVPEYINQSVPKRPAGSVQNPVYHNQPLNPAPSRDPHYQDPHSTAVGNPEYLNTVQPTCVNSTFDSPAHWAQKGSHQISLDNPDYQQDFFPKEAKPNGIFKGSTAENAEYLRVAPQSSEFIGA

[5] = biological target: Epidermal growth factor receptor (Homo sapiens) (UniProt P00533); conditions: at 1 µM
[6] = system: Epidermal growth factor receptor (Homo sapiens), P00533 [L858R]; conditions: at 0.1 µM
[7] = system: Epidermal growth factor receptor (Homo sapiens), P00533 [L858R]; conditions: at 1 µM
[8] = system: Epidermal growth factor receptor (Homo sapiens), P00533 [L861Q]; conditions: at 0.1 µM
Epidermal growth factor receptor (Homo sapiens), P00533 [L861Q], sequence (P00533 whole entry L861Q): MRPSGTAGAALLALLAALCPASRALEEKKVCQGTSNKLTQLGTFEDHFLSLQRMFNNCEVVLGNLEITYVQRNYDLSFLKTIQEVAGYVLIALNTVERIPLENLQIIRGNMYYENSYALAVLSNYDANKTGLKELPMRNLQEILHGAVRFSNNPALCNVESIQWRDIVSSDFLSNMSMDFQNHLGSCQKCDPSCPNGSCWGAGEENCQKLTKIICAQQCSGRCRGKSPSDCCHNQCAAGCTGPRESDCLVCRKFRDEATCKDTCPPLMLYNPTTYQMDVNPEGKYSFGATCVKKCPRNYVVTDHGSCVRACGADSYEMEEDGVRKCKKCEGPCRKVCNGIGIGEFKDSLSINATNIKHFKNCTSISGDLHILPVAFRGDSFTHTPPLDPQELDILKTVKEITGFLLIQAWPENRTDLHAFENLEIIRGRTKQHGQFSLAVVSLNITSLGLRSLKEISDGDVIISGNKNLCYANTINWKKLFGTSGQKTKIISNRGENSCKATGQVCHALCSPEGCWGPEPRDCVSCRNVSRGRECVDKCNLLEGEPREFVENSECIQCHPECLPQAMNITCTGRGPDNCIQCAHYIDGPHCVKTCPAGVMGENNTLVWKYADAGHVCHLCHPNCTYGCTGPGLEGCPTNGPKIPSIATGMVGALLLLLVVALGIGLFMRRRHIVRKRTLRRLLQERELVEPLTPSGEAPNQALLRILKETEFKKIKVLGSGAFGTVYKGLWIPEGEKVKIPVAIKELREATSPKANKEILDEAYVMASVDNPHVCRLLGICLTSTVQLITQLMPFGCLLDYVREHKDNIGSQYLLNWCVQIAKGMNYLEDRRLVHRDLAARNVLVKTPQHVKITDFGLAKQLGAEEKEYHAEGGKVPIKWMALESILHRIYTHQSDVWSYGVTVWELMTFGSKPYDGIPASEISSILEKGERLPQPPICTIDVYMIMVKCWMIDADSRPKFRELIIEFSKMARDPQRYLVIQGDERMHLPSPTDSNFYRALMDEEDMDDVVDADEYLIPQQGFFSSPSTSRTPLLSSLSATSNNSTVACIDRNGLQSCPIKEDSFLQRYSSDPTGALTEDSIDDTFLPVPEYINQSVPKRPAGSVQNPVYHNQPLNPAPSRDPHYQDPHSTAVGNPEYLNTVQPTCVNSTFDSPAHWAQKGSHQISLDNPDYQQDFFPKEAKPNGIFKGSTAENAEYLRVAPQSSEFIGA

[9] = system: Epidermal growth factor receptor (Homo sapiens), P00533 [L861Q]; conditions: at 1 µM
[10] = system: Epidermal growth factor receptor (Homo sapiens), P00533 [T790M]; conditions: at 0.1 µM
Epidermal growth factor receptor (Homo sapiens), P00533 [T790M], sequence (P00533 whole entry T790M): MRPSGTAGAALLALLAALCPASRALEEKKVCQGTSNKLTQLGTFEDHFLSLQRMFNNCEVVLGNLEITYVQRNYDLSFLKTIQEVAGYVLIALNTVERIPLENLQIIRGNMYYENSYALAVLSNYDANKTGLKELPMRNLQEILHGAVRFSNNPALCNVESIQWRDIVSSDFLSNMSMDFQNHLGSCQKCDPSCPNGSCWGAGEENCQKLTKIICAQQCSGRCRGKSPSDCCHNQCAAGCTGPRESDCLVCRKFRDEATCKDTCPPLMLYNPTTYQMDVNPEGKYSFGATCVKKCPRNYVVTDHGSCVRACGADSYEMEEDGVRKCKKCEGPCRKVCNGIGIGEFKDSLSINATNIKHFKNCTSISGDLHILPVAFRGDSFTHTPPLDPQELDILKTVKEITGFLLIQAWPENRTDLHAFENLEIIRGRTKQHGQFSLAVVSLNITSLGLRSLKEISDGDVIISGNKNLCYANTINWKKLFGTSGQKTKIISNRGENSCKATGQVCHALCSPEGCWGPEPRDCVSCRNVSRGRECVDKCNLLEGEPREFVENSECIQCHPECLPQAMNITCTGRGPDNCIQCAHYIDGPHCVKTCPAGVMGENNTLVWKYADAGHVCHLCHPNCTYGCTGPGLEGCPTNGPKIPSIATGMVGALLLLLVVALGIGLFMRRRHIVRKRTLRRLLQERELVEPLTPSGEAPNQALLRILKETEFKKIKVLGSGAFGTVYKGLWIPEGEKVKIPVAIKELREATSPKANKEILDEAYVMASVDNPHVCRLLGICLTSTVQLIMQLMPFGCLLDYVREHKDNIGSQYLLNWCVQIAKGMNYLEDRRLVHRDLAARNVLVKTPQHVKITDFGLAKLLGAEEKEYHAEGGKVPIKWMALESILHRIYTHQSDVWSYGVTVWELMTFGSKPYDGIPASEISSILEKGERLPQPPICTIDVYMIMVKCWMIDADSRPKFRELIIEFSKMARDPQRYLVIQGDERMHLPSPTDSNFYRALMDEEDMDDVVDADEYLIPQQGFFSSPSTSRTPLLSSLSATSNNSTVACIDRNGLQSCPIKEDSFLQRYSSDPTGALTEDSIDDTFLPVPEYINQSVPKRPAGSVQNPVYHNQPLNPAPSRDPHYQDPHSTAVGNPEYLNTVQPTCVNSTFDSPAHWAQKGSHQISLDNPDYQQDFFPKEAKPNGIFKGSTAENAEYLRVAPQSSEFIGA

[11] = system: Epidermal growth factor receptor (Homo sapiens), P00533 [T790M]; conditions: at 1 µM
[12] = system: Epidermal growth factor receptor (Homo sapiens), P00533 [L858R,T790M]; conditions: at 0.1 µM
Epidermal growth factor receptor (Homo sapiens), P00533 [L858R,T790M], sequence (P00533 whole entry T790M/L858R, looked up): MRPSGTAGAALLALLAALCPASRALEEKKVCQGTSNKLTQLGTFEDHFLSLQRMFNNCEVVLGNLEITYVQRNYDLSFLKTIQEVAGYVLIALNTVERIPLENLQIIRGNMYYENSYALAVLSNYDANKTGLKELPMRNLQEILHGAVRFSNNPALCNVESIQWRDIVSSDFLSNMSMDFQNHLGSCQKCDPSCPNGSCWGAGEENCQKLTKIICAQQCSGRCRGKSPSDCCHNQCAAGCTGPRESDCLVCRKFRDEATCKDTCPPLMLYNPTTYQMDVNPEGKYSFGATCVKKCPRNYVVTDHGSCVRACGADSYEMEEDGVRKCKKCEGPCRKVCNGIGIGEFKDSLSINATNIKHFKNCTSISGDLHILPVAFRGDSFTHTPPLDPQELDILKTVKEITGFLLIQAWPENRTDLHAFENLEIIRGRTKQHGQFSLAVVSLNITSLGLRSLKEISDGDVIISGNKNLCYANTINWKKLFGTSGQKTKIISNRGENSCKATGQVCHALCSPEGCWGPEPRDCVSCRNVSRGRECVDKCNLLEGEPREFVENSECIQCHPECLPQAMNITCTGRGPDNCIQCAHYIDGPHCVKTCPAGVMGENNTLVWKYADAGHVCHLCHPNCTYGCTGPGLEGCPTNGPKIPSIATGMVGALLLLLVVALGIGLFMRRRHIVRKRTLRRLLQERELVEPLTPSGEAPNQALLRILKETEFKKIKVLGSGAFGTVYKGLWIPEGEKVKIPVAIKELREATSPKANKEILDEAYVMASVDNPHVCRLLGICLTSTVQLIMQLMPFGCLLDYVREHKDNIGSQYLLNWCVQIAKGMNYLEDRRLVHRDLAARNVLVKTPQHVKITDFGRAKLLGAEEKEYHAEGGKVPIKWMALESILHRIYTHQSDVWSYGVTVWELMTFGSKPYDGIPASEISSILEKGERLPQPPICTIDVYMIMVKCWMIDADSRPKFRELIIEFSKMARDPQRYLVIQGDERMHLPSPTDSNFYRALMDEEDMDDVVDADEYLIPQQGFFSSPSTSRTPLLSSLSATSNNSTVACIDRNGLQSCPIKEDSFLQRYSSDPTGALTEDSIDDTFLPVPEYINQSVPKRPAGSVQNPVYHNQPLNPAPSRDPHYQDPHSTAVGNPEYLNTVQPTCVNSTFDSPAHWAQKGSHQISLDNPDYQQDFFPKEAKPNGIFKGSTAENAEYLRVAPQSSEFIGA

[13] = system: Epidermal growth factor receptor (Homo sapiens), P00533 [L858R,T790M]; conditions: at 1 µM
[14] = biological target: Ephrin type-A receptor 2 (Homo sapiens) (UniProt P29317); conditions: at 0.1 µM
[15] = biological target: Ephrin type-A receptor 2 (Homo sapiens) (UniProt P29317); conditions: at 1 µM
[16] = biological target: T2, Ephrin type-A receptor 3 (Homo sapiens) (UniProt P29320); conditions: at 0.1 µM
T2 sequence (whole entry): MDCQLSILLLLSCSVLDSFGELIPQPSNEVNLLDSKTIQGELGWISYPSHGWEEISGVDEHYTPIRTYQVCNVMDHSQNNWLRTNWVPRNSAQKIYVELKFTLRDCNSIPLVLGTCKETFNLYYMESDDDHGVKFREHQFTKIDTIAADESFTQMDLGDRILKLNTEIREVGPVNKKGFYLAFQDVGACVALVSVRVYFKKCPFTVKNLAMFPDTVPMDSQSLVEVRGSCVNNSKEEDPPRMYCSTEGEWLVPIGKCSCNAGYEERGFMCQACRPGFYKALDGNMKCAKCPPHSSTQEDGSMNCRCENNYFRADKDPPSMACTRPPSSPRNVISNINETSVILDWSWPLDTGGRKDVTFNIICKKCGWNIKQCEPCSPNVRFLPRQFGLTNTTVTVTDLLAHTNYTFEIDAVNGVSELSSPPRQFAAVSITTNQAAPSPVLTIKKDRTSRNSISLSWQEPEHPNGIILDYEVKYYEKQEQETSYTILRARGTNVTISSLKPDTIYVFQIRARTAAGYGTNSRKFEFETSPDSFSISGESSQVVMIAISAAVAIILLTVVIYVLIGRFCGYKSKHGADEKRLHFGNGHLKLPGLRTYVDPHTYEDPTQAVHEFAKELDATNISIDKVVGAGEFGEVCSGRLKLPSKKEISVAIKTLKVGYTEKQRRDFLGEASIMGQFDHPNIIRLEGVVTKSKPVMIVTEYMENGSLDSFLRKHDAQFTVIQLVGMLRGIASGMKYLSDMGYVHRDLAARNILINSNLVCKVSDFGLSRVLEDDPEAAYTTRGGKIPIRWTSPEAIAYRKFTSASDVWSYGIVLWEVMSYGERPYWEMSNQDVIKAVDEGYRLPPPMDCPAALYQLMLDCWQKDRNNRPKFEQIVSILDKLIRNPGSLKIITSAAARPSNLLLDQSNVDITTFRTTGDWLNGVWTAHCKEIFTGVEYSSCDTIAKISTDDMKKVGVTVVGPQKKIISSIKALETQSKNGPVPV

[17] = biological target: T2, Ephrin type-A receptor 3 (Homo sapiens); conditions: at 1 µM
[18] = biological target: Ephrin type-A receptor 4 (Homo sapiens) (UniProt P54764); conditions: at 0.1 µM
[19] = biological target: Ephrin type-A receptor 4 (Homo sapiens) (UniProt P54764); conditions: at 1 µM
[20] = biological target: T3, Ephrin type-B receptor 2 (Homo sapiens) (UniProt P29323); conditions: at 0.1 µM;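 note: reported as mean inhibition of EPHB2, from the GSK PKIS dataset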
T3 sequence (whole entry): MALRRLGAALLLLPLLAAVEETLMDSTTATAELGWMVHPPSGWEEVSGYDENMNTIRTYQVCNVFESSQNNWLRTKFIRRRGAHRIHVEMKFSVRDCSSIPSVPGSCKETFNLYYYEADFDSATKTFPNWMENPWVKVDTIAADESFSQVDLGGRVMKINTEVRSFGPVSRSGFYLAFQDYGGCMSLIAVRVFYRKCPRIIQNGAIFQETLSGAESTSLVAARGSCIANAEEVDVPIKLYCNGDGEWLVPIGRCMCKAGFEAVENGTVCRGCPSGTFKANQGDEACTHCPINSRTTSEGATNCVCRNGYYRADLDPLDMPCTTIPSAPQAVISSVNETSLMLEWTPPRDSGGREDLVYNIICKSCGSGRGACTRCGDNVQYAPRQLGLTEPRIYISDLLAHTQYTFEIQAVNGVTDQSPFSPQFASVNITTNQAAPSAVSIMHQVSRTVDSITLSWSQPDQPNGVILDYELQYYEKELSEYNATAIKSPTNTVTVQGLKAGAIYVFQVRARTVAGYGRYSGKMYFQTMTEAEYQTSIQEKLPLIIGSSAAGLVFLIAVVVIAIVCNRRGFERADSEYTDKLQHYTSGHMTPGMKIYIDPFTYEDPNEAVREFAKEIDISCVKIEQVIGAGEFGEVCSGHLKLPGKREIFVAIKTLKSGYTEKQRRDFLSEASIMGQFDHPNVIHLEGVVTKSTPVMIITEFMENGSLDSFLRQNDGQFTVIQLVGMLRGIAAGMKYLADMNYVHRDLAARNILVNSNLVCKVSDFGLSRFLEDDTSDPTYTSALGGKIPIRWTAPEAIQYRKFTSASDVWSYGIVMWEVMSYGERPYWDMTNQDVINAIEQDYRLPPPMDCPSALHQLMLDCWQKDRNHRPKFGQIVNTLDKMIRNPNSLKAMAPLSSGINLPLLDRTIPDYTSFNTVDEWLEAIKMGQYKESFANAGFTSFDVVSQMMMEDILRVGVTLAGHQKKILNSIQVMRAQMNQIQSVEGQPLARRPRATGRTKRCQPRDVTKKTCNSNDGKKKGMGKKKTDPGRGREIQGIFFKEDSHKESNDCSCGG

SMILES | inhibition [1] [%] | inhibition [2] [%] | inhibition [3] [%] | inhibition [4] [%] | inhibition [5] [%] | inhibition [6] [%] | inhibition [7] [%] | inhibition [8] [%] | inhibition [9] [%] | inhibition [10] [%] | inhibition [11] [%] | inhibition [12] [%] | inhibition [13] [%] | inhibition [14] [%] | inhibition [15] [%] | inhibition [16] [%] | inhibition [17] [%] | inhibition [18] [%] | inhibition [19] [%] | inhibition [20] [%]
Fc1ccc(-c2ncn(C3CCNCC3)c2-c2ccnc(Oc3ccc(Oc4ccccc4)cc3)n2)cc1 | 3.28 | 2.83 | 14.8 | 2.08 | 4.02 | -0.18 | 11.3 | 2.06 | 6.3 | 1.46 | 4.11 | 1.7 | 6.06 | 1.86 | 1.01 | 2.44 | 4.03 | 6.9 | 7.87 | 7.52
c1ccc(Oc2ccc(Nc3ncc(-c4ccccc4)o3)cc2)cc1 | 1.07 | 0.51 | 0.6 | 1.92 | 3.79 | 1.22 | 0.93 | 1.49 | 3.06 | 0.57 | 0.24 | -0.18 | 4.16 | -2.63 | -2.48 | 2.07 | 2.91 | 4.49 | 4.79 | 7.5
Cc1nnc(-c2ccc(C)c(-c3ccc(C(=O)NCc4ccc(Cl)cc4)cc3)c2)o1 | 5.62 | 0.22 | -0.21 | -3.58 | -0.27 | 1.36 | 2.71 | 2.71 | 1.09 | 0.7 | 3.59 | 1.86 | 2.04 | -3.78 | -3.32 | -0.26 | -1.93 | 6.29 | 5.1 | 2.73
COc1ccc2cc(-c3c(-c4ccncc4)nc(-c4ccc([S+](C)[O-])cc4C)n3C)ccc2c1 (stereo not given) | -1.23 | -2.64 | -4.31 | 2.02 | 7.54 | -1.17 | 5.96 | -0.12 | 9.44 | -0.7 | 0.13 | -3 | 3.5 | -1.85 | -0.23 | -1.34 | -0.2 | -0.17 | 18.6 | 1.99
CCS(=O)(=O)c1ccc(OC)c(Nc2ncc(-c3ccccc3Cl)o2)c1 | 1.96 | 3.73 | 8.46 | -0.49 | 0.66 | -1.25 | 7.46 | 2.33 | 1.22 | 1.78 | 3.29 | -1.69 | -0.03 | 1.32 | 1.73 | 5.46 | 4.36 | 5.58 | 9.33 | 4.99
C[C@@H](Oc1cc(-n2cnc3ccc(OCC4CCN(C)CC4)cc32)sc1C(N)=O)c1ccccc1Cl | 3.59 | 2.64 | 8.53 | 3.04 | 3.73 | 4.5 | 19.8 | 1.43 | 5.89 | 1.15 | 3.47 | -2.11 | 7.41 | 1.42 | 1.71 | 3.99 | 4.27 | 8.9 | 11.6 | 9.82
O=C1Nc2ccc(I)cc2C1=Cc1cc(Br)c(O)c(Br)c1 | 4.94 | 1.45 | 3.44 | 2.85 | -1.18 | -1.9 | 2.8 | 2.43 | 3.74 | 0.08 | 1.77 | -1.49 | -1.12 | 1.35 | 1.12 | 1.79 | 4.64 | 7.31 | 9.77 | 5.47
